Legend:
Test in all cases: DAPPL (digital affinity profiling via proximity ligation, sequencing); 10 mM Tris-HCl pH 7.5, 50 mM NaCl, 1 mM DTT, 4% glycerol, room temperature, 30 min; GST-TFs on glutathione beads, 16-mer random dsDNA library, 0.1% formaldehyde crosslink after washing; high values mean tight binding
Details in all cases: protein: recombinant; tags: N-terminal GST; dsDNA, one strand shown
FEV = target: T1, FEV (Homo sapiens, UniProt Q99581 1-238)
T1 sequence: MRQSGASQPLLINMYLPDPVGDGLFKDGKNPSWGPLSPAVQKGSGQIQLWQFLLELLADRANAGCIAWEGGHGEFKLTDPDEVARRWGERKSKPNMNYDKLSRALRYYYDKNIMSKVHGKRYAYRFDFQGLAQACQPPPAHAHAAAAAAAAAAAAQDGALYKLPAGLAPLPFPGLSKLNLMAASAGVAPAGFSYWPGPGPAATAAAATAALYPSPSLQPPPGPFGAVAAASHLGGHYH
Procedure, shortened: (§1)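 Binding signal is defined as a hexamer's read frequency for one factor over its frequency for the tag-only sample. To obtain reads, GST-fused human transcription factors were expressed in yeast, captured on glutathione beads, barcoded with DNA and pooled with that sample. Pools met 200 nmole of a 16-mer random double-stranded DNA library in Tris/NaCl/DTT/glycerol buffer for 30 min at room temperature before washing, 0.1% formaldehyde crosslinking, proximity ligation (BsaI/T4 ligase, 1 h, 37 °C), PCR and Illumina NextSeq500 sequencing.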

ETV5 = ETV5 (Homo sapiens, UniProt P41161 1-510)
Chain of ETV5 (P41161 whole entry): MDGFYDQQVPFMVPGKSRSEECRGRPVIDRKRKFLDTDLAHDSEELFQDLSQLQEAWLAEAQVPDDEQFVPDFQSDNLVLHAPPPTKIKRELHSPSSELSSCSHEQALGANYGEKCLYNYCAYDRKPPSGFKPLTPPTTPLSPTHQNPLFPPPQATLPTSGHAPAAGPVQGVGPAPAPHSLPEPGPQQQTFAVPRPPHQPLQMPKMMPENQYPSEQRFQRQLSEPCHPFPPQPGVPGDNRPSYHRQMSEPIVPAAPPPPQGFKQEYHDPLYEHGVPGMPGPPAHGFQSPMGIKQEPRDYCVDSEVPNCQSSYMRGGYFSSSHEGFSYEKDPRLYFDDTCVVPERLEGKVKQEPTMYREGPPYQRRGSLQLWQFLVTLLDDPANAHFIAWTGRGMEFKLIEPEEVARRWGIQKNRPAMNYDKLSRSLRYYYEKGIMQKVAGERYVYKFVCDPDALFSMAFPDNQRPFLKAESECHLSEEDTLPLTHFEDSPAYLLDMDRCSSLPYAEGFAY
Procedure, shortened: as §1

SPIC = target: T2, SPIC (Homo sapiens, UniProt Q8N5J4 1-248)
T2 sequence: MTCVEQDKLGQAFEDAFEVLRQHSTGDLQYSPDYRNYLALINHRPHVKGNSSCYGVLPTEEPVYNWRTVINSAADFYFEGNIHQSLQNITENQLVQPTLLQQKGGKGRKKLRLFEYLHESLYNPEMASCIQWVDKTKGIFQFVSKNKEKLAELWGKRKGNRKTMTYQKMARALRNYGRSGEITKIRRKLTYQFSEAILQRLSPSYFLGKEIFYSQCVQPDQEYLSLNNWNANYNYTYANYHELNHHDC
Procedure, shortened: as §1

ELF4 = ELF4 (Homo sapiens, UniProt Q99607 1-663)
Chain of ELF4 (Q99607 whole entry): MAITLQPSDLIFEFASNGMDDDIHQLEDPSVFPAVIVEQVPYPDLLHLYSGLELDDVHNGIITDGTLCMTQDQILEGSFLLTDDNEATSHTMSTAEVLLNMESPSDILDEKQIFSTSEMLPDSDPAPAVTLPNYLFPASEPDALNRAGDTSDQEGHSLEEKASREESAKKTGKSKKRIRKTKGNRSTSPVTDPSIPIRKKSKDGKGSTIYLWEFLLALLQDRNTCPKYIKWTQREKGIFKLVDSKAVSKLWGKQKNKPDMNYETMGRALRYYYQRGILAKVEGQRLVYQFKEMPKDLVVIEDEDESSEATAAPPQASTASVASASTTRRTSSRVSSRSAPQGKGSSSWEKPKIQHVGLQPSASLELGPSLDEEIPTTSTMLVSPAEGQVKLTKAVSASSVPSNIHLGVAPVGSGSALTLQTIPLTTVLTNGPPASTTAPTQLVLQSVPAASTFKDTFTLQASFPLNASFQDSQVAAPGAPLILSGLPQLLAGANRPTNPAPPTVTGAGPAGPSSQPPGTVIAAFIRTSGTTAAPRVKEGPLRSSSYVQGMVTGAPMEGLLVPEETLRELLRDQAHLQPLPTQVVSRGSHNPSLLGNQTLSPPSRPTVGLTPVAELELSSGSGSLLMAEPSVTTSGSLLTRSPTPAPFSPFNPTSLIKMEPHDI
Procedure, shortened: as §1

ERF = target: T3, ERF (Homo sapiens, UniProt P50548 1-548)
T3 sequence: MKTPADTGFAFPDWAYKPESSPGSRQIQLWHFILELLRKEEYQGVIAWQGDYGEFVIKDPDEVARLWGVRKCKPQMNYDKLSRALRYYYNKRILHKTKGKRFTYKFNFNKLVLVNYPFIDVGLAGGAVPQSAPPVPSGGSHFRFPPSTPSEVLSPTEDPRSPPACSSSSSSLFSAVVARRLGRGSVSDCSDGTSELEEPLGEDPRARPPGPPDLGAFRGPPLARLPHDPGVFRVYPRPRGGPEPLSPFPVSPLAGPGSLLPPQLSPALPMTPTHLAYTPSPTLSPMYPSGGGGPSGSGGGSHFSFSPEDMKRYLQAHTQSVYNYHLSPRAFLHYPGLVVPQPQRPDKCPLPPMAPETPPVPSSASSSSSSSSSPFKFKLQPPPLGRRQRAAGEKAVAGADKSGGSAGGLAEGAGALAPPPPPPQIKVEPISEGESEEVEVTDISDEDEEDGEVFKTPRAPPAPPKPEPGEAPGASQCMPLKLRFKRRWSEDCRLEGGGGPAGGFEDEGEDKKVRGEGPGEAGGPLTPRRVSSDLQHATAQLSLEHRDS
Procedure, shortened: as §1

ETV3L = target: T4, ETV3L (Homo sapiens, UniProt Q6ZN32 1-361)
T4 sequence: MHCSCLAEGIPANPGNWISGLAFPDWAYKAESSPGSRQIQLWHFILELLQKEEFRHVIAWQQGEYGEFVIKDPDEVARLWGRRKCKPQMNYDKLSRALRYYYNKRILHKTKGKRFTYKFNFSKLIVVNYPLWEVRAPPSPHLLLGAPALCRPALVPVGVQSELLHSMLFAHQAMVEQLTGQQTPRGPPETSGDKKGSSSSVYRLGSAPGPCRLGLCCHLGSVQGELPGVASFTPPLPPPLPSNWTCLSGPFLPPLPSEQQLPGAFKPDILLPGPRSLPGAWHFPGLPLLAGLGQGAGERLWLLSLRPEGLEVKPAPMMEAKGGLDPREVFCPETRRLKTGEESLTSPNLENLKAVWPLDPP
Procedure, shortened: as §1

ETS2 = target: T5, ETS2 (Homo sapiens, UniProt P15036 1-469)
T5 sequence: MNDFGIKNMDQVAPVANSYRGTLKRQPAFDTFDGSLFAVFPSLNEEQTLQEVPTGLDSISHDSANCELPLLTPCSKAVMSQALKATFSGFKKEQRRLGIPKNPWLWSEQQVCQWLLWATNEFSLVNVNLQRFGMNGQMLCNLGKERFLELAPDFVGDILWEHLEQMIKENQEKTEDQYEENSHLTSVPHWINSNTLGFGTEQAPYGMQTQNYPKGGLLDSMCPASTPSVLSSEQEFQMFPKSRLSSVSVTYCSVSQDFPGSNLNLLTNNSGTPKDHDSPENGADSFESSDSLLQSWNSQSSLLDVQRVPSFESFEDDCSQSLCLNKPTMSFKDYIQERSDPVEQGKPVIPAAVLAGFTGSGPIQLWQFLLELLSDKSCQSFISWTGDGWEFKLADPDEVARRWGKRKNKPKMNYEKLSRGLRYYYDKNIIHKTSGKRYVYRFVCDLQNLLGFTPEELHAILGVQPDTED
Procedure, shortened: as §1

SPDEF = target: T6, SPDEF (Homo sapiens, UniProt O95238 1-335)
T6 sequence: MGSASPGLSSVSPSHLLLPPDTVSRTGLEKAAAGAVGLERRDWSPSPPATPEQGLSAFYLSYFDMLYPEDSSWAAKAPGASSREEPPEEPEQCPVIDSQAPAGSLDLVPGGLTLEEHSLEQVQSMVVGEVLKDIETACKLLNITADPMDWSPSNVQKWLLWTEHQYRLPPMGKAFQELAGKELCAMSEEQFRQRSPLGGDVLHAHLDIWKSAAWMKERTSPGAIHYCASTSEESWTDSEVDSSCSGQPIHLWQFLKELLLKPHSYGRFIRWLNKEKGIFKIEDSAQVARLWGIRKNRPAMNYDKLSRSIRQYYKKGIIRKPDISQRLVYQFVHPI
Procedure, shortened: as §1

ETV3 = target: T7, ETV3 (Homo sapiens, UniProt P41162-2 1-143)
T7 sequence: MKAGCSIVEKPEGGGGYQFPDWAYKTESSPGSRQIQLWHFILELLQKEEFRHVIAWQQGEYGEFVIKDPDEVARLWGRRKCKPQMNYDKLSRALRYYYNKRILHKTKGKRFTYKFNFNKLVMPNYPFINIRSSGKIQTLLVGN
Procedure, shortened: as §1

ETV6 = ETV6 (Homo sapiens, UniProt P41212 1-452)
Chain of ETV6 (P41212 whole entry): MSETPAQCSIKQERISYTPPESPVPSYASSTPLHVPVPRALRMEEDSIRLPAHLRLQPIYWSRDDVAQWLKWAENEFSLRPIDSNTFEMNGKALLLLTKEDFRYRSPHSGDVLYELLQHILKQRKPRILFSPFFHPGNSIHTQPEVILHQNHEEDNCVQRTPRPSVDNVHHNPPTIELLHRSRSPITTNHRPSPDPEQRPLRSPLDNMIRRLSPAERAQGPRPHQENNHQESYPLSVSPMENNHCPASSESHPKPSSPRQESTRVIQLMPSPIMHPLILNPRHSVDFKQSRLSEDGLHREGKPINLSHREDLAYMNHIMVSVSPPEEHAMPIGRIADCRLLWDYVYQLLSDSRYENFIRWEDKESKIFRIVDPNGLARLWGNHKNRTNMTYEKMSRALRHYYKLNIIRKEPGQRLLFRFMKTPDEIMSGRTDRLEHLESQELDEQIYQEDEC
Procedure, shortened: as §1

Question: Which results are given for CATACC?
Answer: binding signal (FEV): 1.07 fold enrichment (6-mer frequency, TF over GST control); binding signal (ETV5): 1.04 fold enrichment (6-mer frequency, TF over GST control); binding signal (SPIC): 1.03 fold enrichment (6-mer frequency, TF over GST control); binding signal (ELF4): 1.1 fold enrichment (6-mer frequency, TF over GST control); binding signal (ERF): 1.03 fold enrichment (6-mer frequency, TF over GST control); binding signal (ETV3L): 1.17 fold enrichment (6-mer frequency, TF over GST control); binding signal (ETS2): 1.1 fold enrichment (6-mer frequency, TF over GST control); binding signal (SPDEF): 1.14 fold enrichment (6-mer frequency, TF over GST control); binding signal (ETV3): 1.06 fold enrichment (6-mer frequency, TF over GST control); binding signal (ETV6): 1.01 fold enrichment (6-mer frequency, TF over GST control)

From PMC7862700, “An all-to-all approach to the identification of sequence-specific readers for epigenetic DNA modifications on cytosine”
